Common to all, as to assay: log2 ratio of Biotin-Ahx-Ub-VS probe labelling (fragment/DMSO); higher = less target engagement (more negative = stronger competition), active = hit call of the paper (q ≤ 0.05, log2 ratio ≤ -1)
Holding throughout (conditions): compound concentration: 200 uM; treatment time: 3 h

One assay concerns the target T1, OTUD6B (UniProt Q8N6M0).
T1 sequence (whole entry): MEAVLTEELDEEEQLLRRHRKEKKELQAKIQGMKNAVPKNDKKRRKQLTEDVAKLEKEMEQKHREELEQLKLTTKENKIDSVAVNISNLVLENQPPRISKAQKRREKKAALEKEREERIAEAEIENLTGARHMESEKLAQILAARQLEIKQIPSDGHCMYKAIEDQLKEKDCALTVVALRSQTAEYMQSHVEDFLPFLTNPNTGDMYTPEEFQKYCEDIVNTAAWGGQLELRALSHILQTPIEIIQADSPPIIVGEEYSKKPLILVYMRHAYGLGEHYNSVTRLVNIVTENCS
The procedure, abridged: (§1)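 HEK293T lysate in Tris/CHAPS/IGEPAL buffer with protease inhibitors (495 µg per sample) was given fragment at 200 µM or vehicle for 3 h, in triplicate. It then received Biotin-Ahx-Ub-VS at 0.5 µM final for 1 h. Labelled DUBs were NeutrAvidin-enriched, digested with LysC and trypsin, and run by diaPASEF LC-MS/MS. Values are average log2 fragment/vehicle ratios by unpaired t-test on global-median-normalised Spectronaut quantities of proteins with ≥2 unique peptides.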

The target in the next assay is T2, OTUD7B (UniProt Q6GQQ9).
T2 sequence (whole entry): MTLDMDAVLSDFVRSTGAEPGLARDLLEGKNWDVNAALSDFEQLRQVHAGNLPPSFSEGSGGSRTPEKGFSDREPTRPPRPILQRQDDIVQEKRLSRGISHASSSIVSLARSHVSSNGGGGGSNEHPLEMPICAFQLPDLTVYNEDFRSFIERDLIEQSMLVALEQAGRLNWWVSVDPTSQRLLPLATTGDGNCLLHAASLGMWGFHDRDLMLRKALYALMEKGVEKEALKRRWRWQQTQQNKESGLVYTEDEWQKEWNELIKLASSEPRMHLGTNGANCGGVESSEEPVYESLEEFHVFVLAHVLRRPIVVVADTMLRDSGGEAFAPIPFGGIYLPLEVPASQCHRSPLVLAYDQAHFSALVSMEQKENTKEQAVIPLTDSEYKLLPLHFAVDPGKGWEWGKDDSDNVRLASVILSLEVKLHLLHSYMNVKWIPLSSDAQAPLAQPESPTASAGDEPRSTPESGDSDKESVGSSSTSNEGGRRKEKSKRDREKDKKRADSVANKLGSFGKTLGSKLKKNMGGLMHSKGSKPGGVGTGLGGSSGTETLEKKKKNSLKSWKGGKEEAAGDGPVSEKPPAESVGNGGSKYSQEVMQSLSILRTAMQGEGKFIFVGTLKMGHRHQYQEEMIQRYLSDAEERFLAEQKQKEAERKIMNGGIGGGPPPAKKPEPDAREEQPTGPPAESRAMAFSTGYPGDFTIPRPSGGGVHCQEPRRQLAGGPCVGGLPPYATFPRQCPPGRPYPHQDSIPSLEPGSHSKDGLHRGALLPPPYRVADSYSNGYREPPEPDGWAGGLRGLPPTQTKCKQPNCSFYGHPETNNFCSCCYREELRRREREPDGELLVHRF
In a few lines: as §1

The next assay addresses PRPF8 (UniProt Q6P2Q9). In a few lines:
as §1

A further assay addresses T3, PSMD7 (UniProt P51665).
T3 sequence (whole entry): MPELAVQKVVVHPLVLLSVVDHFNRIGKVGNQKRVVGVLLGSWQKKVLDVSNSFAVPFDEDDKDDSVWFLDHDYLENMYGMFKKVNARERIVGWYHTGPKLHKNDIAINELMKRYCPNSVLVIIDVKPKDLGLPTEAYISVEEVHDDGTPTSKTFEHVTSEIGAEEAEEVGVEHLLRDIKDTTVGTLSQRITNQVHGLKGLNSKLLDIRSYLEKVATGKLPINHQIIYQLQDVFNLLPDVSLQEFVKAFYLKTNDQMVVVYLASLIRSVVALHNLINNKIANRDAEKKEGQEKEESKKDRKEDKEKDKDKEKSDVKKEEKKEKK
In a few lines:
as §1

Another assay concerns the target UCHL1 (UniProt P09936). The procedure, abridged:
as §1

For another assay, the target named is T4, UCHL3 (UniProt P15374).
T4 sequence (whole entry): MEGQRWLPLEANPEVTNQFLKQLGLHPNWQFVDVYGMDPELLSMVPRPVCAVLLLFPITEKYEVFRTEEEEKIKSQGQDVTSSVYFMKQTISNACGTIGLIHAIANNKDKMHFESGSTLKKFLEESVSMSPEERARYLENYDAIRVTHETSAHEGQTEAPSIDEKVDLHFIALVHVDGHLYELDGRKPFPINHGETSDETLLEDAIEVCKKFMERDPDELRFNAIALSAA
The procedure, abridged: as §1

Another assay deals with T5, UCHL5 (UniProt Q9Y5K5).
T5 sequence (whole entry): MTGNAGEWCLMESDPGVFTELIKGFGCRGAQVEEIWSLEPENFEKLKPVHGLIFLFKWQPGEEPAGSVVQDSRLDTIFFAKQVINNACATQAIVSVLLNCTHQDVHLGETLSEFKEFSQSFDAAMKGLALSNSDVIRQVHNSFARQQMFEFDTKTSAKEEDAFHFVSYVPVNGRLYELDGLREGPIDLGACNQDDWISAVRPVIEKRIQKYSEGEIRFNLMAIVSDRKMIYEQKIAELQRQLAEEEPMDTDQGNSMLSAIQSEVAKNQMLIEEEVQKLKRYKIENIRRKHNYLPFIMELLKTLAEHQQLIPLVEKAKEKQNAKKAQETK
In a few lines:
as §1

For the next assay, the target named is USP10 (UniProt Q14694). The procedure, abridged:
as §1

The target of a further assay is T6, USP15 (UniProt Q9Y4E8).
T6 sequence (whole entry): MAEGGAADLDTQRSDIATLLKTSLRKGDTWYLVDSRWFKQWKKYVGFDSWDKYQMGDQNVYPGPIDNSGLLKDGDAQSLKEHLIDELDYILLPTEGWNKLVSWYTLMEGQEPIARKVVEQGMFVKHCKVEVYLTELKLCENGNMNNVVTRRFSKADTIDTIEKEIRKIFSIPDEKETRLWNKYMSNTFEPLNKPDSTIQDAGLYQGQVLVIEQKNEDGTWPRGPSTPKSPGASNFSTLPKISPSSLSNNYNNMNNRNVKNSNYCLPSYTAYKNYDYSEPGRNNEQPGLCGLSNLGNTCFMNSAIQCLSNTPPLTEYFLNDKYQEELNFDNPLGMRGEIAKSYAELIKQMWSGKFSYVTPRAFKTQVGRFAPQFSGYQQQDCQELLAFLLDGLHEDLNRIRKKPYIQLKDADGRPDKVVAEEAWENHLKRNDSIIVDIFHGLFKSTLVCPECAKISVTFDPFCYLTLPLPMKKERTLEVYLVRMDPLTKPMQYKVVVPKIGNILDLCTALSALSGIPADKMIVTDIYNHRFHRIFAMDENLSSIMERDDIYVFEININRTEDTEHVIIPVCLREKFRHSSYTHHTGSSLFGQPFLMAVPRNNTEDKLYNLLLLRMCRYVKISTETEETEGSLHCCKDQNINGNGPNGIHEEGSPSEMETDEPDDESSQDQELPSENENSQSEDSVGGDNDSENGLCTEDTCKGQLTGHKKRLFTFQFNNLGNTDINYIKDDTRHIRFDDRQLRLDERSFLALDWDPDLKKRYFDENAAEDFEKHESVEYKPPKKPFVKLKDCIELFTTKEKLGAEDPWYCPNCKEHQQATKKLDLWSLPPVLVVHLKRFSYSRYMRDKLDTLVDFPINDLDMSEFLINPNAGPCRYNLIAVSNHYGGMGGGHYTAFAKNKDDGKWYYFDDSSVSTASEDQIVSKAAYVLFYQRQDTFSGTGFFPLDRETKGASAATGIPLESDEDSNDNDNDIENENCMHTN
The procedure, abridged:
as §1

Another assay has as its target USP16 (UniProt Q9Y5T5). In a few lines:
as §1

Values without a mark were called inactive.

UCHL1, sequence (P09936 whole entry, looked up): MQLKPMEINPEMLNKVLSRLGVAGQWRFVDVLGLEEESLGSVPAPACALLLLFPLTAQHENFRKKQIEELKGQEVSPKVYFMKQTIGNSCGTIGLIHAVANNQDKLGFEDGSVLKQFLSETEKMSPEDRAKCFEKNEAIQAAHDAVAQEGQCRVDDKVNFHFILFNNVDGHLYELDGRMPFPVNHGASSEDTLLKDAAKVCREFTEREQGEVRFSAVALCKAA
USP16, sequence (Q9Y5T5 whole entry, looked up): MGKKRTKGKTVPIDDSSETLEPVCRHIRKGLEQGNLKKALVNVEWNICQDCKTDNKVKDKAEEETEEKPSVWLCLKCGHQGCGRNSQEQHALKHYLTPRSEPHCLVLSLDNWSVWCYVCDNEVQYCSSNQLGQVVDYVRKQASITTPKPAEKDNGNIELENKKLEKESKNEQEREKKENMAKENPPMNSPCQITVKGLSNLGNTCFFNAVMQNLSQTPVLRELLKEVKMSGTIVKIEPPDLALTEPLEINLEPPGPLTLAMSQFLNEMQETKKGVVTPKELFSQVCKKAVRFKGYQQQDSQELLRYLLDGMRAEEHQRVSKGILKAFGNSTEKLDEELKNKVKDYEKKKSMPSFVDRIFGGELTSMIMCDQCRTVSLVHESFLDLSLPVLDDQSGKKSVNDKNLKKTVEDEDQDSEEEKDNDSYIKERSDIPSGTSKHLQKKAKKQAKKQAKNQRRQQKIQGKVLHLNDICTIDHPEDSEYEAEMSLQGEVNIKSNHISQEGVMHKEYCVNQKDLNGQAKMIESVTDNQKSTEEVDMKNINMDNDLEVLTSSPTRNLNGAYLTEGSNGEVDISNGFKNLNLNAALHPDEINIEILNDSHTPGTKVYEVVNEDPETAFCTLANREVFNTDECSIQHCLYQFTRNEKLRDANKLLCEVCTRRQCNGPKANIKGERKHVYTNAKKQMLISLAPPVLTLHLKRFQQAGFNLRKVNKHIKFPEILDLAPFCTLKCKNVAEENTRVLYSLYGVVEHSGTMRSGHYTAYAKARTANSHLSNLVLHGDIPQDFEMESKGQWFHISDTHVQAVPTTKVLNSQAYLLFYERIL
USP10, sequence (Q14694 whole entry): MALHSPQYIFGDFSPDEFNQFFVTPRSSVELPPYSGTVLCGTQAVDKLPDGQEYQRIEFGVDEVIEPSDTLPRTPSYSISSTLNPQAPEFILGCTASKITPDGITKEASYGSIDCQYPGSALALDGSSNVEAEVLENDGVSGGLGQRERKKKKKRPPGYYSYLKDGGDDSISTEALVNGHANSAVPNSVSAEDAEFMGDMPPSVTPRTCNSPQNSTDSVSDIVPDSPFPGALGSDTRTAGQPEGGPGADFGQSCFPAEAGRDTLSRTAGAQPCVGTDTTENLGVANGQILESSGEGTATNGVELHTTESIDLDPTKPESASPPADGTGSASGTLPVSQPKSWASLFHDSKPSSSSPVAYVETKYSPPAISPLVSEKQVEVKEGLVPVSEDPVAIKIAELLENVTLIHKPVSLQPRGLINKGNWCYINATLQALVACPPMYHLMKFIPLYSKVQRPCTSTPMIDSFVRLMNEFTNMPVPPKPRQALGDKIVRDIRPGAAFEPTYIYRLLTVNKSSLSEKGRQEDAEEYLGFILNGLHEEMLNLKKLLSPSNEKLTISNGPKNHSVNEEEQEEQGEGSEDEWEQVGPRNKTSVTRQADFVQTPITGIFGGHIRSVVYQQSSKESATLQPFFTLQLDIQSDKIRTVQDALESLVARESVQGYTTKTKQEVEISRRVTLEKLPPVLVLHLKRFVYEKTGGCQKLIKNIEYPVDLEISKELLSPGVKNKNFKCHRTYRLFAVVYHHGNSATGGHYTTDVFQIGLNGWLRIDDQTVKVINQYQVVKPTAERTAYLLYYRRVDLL

For the compound `Cc1n[nH]c2c1CN(C(=O)CCl)CC2`, the “log2 ratio of Biotin-Ahx-Ub-VS probe labelling” value with OTUD6B was -0.715; in the assay with OTUD7B, -1.53 (active); with PRPF8, 0.0355; in the assay with PSMD7, -0.368; in the assay with UCHL1, -1.15; with UCHL3, -0.699. Also, the “log2 ratio of Biotin-Ahx-Ub-VS probe labelling” value with UCHL5 is -0.886; with USP10 it was -0.519; with USP15, -0.982; in the assay with USP16 it was -0.207.

For the origin of these results see the supplement of paper PMC11732987, “Enantioselective OTUD7B fragment discovery through chemoproteomics screening and high-throughput optimisation” (Communications Chemistry, 2025).
